Sampled rows, rich in hits. Any-hit rate of the full collection: about 2.9%.
EPAC1 agonist – human EPAC1 agonism, validation; O95398; Potency, µM, without a hit: max response, positive = active, hits mostly activators; AID 1645883; 1% of 16,000 active; EPAC1 Rap1b BODIPY-GDP exchange, fluorescence; also: nearly all actives have a fitted effect of over 70% in size
EPAC2 antag – human EPAC2 antagonism, validation; 1.7% of 16,000 active; AID 1645886; EPAC2 Rap1B BODIPY-GDP exchange, fluorescence; Q8WZA2; Potency, µM (series often up to 112 µM), for inactives: at the top dose activity, negative = inhibition, actives largely listed as inhibitors;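 also: 100% = activation by cAMP agonist control; nearly all actives have a fitted effect of over 40% in size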
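Fluorescent exchange read-out: 100 nM EPAC2 with 250 nM RAP1B–BODIPY-GDP and 50 uM GDP; BODIPY-GDP release lowers fluorescence. Read at 480/540 nm every 5 min for 30 min at room temperature; normalized to 6.5 mM cAMP.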
Starred values were filed as active, the others as inactive; ! = not active in a repeat; [ ] = remark or other dose. Calls follow the shape of the dose curve; as a rule, active = well fitted curve in the direction sought with a large enough effect; inconclusive = small, poorly fitted or top-dose-only effect, or another doubt; inactive = no such curve, though single readings can be large; an effect the other way counts as inactive or inconclusive. Unless noted, % is scaled to controls: 0 for no effect and ±100 for the full control effect; potency is read from the fitted curve at half-maximal effect.

`Cc1ccc(C(=O)Nc2cccc(-c3nc(CNC(=O)c4cccc(N(C)C)c4)c(C)o3)c2)s1` gave EPAC1 agonist 13.4% and EPAC2 antag 3.1%.
Cc1cccc(CN2Cc3cccc4c3[C@H](C=CC4)CC2=O)c1 was read as EPAC1 agonist 2.7% and EPAC2 antag 31.6µM*.
`NC1[C@H]2CN(c3nc4c(cc3F)c(=O)c(C(=O)O)cn4-c3ccc(F)cc3F)C[C@@H]12` (some centres undefined) gave EPAC1 agonist -6.1% and EPAC2 antag -5.9%.
O=C(c1cccc(N2CCCC2=O)c1)N1CCC(Oc2cccc(CN3CCN(c4ccccn4)CC3)c2)CC1 was read as EPAC1 agonist -19.2% and EPAC2 antag -22.1%.
CCN(CC)CCCC(C)Nc1c2ccc(Cl)cc2nc2ccc(OC)cc12 (centres undefined) was read as EPAC1 agonist 112µM*! and EPAC2 antag 5.6%.
`O=C(Nc1ccc(/C=C/c2ccc(NC(=O)c3cc(S(=O)(=O)O)c4cccnc4c3O)cc2S(=O)(=O)O)c(S(=O)(=O)O)c1)c1cc(S(=O)(=O)O)c2cccnc2c1O` gave EPAC1 agonist inconclusive and EPAC2 antag 22.4µM*.
`COc1cc(-c2cccc(OC)c2OC)cc2c1OCCN(Cc1cn[nH]c1-c1ccc(Cl)cc1)C2` gave EPAC1 agonist 3.1% and EPAC2 antag inconclusive.
COc1ccccc1C(=O)N[C@@H]1c2ccccc2C2(CCN(Cc3ccc4c(c3)OCO4)CC2)[C@H]1O was read as EPAC1 agonist -2.1% and EPAC2 antag inconclusive.
For Cc1ccc2nccc(/C=C/c3ccc(N(C)C)cc3)c2c1 the results were EPAC1 agonist 112µM* and EPAC2 antag 65.9%.
`COCC(C)NCc1cc2ccc(OC)cc2nc1N1CCN(c2ccc(F)cc2)CC1` (centres undefined) gave EPAC1 agonist 9.9% and EPAC2 antag -13.0%.
For Clc1cccc(C(c2ccc3nc[nH]c3c2)n2ccnc2)c1 (centres undefined) the results were EPAC1 agonist -12.4% and EPAC2 antag -14.4%.
`O=C1NC(=O)/C(=C/c2ccc(-c3ccc(F)cc3O)o2)S1` gave EPAC1 agonist -14.4% and EPAC2 antag 7.94µM*.
`CC(CN1c2ccccc2Sc2cccnc21)N(C)C` (centres undefined) gave EPAC1 agonist -16.2% and EPAC2 antag 15.7%.
Screening COCCn1c(=O)c(-c2ccc(OC)cc2)nc2cnc(Nc3cccc(OC)c3)nc21 returned EPAC1 agonist 112µM* and EPAC2 antag inconclusive.
For CCOC(=O)C(CCc1ccccc1)NC(C)C(=O)N1C(C(=O)O)CC2CCCC21 (centres undefined) the results were EPAC1 agonist 13.0% and EPAC2 antag -9.6%.
For O=c1c(-c2cc(F)cc(F)c2)nc2cnc(N3CCNCC3)nc2n1Cc1ccc(F)cc1 the results were EPAC1 agonist inconclusive and EPAC2 antag 50.1µM*.
For COc1ccc(-c2nc3cnc(Nc4ccccc4)nc3n(Cc3cccs3)c2=O)cc1 the results were EPAC1 agonist -10.0% and EPAC2 antag -10.8%.
For COCC(=O)N1CCC2(CCN(Cc3cc(C(F)(F)F)cc(C(F)(F)F)c3)CC2)CC1 the results were EPAC1 agonist -64.7% and EPAC2 antag -25.1%.
Cc1cc(CC(C)CC(C)(C)C)n(O)c(=O)c1 (centres undefined) (tested in a mixture with another compound) was read as EPAC1 agonist -65.8% and EPAC2 antag inconclusive.
For O=C(OC[C@H]1O[C@](O)(COC(=O)c2cccnc2)[C@@H](OC(=O)c2cccnc2)[C@@H]1OC(=O)c1cccnc1)c1cccnc1 the results were EPAC1 agonist -15.6% and EPAC2 antag -1.1%.
For Cc1[nH]c2ccccc2c1/C=C/c1cnc2ccccc2n1 the results were EPAC1 agonist 8.8% and EPAC2 antag -4.8%.
CN(C)c1ncc2nc(CCc3ccccc3)c(=O)n(Cc3cccs3)c2n1 was read as EPAC1 agonist 112µM* and EPAC2 antag 10.7%.
`CCCN=C(N)NCCC[C@H](N)C(=O)O` gave EPAC1 agonist -1.9% and EPAC2 antag -23.0%.
Screening COc1ccccc1CNc1nc(-c2cccnc2)nc2ccccc12 returned EPAC1 agonist 89.1µM* and EPAC2 antag -22.4%.
CC1(C)[C@H]2CC[C@]1(C)[C@H](O)C2 was read as EPAC1 agonist 18.1% and EPAC2 antag 10.1%.
Screening COc1ccc2c(c1)OCC(Cc1ccc(OC)c(OC)c1)C2O (centres undefined) returned EPAC1 agonist -12.5% and EPAC2 antag inconclusive.
`CCOc1ccccc1CN1CCCC(c2nc(C)ncc2-c2ccc(F)cc2)C1` (centres undefined) gave EPAC1 agonist -9.2% and EPAC2 antag -8.4%.
CCCc1c(OCCCOc2ccc(OCC(=O)O)cc2)ccc(CC=O)c1O was read as EPAC1 agonist -30.8% and EPAC2 antag 44.7µM*.
For C[C@H]1C[C@H]2[C@@H]3CCC4=CC(=O)C=C[C@]4(C)[C@@]3(F)[C@@H](O)C[C@]2(C)[C@@]1(O)C(=O)CCl the results were EPAC1 agonist -39.1% and EPAC2 antag inconclusive.
Cc1[nH]cnc1C[C@H]1CCc2c(C)c3ccccc3n2C1=O was read as EPAC1 agonist -107.7% and EPAC2 antag 0.0%.
`Cc1cc2nc3c(=O)[nH]c(=O)nc-3n(CC(O)C(O)C(O)CO)c2cc1C` (centres undefined) gave EPAC1 agonist 35.5µM* and EPAC2 antag inactive.
Fc1ccc(N2CCN(Cc3ccc4c(c3)CN(Cc3cccn3-c3cccnc3)CCO4)CC2)cc1 was read as EPAC1 agonist -0.2% and EPAC2 antag -19.6%.
c1cncc(CNc2nc(-c3ccc4c(c3)OCO4)nc3ccccc23)c1 was read as EPAC1 agonist inconclusive and EPAC2 antag -19.8%.
`COC(=O)C1=C(C)NC(C)=C(C(=O)O[C@@H]2CCCN(Cc3ccccc3)C2)[C@@H]1c1cccc([N+](=O)[O-])c1` gave EPAC1 agonist inconclusive and EPAC2 antag -25.4%.
For CC(C)(CO)Cc1cc(C(C)(C)C)c(O)c(C(C)(C)C)c1 the results were EPAC1 agonist 4.4% and EPAC2 antag 56.2µM*!.
COc1cc(OC)c(/C=C/c2ccc3ccccc3n2)c(OC)c1 was read as EPAC1 agonist inconclusive and EPAC2 antag -8.0%.
For CCOC(=O)N1CCN(Cc2ccc3c(c2)CN(C(=O)c2cc(-c4ccccc4)no2)CCO3)CC1 the results were EPAC1 agonist 6.4% and EPAC2 antag -18.0%.
`C=C1C[C@@]23C[C@@]1(O)CCC2[C@@]12C=CC(O)[C@](C)(C(=O)O1)C2C3C(=O)O` (some centres undefined) gave EPAC1 agonist inconclusive and EPAC2 antag -2.7%.
`CC1(C)C(O)CC[C@]2(C)C1CC[C@@]1(C)C2C(=O)C=C2[C@@H]3C[C@@](C)(C(=O)O)CC[C@@]3(C)CCC21C` (some centres undefined) gave EPAC1 agonist -3.5% and EPAC2 antag 7.08µM*.
CCCCCCCCCC[n+]1ccc(/C=C/c2c[nH]c3ccccc23)c2ccccc21 was read as EPAC1 agonist -59.9% and EPAC2 antag -9.4%.
For NCCCC[C@H](NC(=O)[C@@H]1CCCN1C(=O)[C@@H]1CSSC[C@H](N)C(=O)N[C@@H](Cc2ccc(O)cc2)C(=O)N[C@@H](Cc2ccccc2)C(=O)N[C@@H](CCC(N)=O)C(=O)N[C@@H](CC(N)=O)C(=O)N1)C(=O)NCC(N)=O the results were EPAC1 agonist -4.5% and EPAC2 antag -12.3%.
`COc1cccc(-c2nc3cc4c(cc3cc2CN(C(=O)c2cccs2)C2CC2)CCC4)c1OC` gave EPAC1 agonist -3.7% and EPAC2 antag inconclusive.
CCCCC[C@H](O)/C=C/[C@H]1[C@H](O)CC(=O)[C@@H]1CCCCCCC(=O)O was read as EPAC1 agonist -15.0% and EPAC2 antag 14.1µM*!.

Screening results (PubChem)
